From PubChem BioAssay AID687001 (Broad Institute, 2013)
Potency and affinity values are given separately.

Molecular target: Protein S100-A4 (Homo sapiens) (UniProt P26447)
Test: S100A4-myosin IIA binding inhibitor potency, dose response, biochemical, fluorescence polarization, cherry-picked hits (AID 687001);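 also: 0% = DMSO neutral control wells and -100% = TFP positive control wells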
Conditions: FP, S100A4/TAMRA-myosin IIA peptide binding; series mostly up to 11 µM; activity change, negative = inhibition: at the top concentration;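 active = signal-lowering compounds whose fitted half-maximal concentration is at or below twice the top tested dose in every run; inconclusive = runs disagree, flat 30 to 70% inhibition, or poor curve fit; inactive = the rest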

Chain of Protein S100-A4 (Homo sapiens) (P26447 whole entry, looked up): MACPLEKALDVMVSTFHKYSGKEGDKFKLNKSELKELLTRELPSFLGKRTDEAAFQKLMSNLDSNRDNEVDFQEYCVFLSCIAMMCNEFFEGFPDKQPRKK

Activity change, negative = inhibition, inactive:
CCCCn1c(N)c(N(CC(C)C)C(=O)COc2cc(C)ccc2Cl)c(=O)[nH]c1=O 0.449%
N/C(=N\OC(=O)CCn1cccc(C(F)(F)F)c1=O)c1ccc(OC(F)(F)F)cc1 0.387%
COCCCNC(=O)C[C@@H]1C[C@@]2(C(=O)OC)CCCCC=C2N(Cc2ccc3c(c2)OCO3)C1=O -2.69%
O=C(Nc1ccc2c(c1)OCO2)N[C@@H]1CC[C@@H](CCNC(=O)C2CCCC2)O[C@H]1CO -2.33%
COc1ccc(C=O)cc1COc1ccc2c(c1)OCO2 -4.28%
CCc1ccc(C(=O)NNC(=O)c2c(CC)noc2C)cc1 1.61%
CN1C(=O)c2cc(NC(=O)c3ccccc3Cl)ccc2OC[C@@H]2O[C@@H](CC(=O)NCC(F)(F)F)CC[C@H]21 6.99%
O=C(NC1CCCCC1)[C@H]1[C@H](CO)[C@H]2Cn3c(cccc3=O)[C@H]2N1C(=O)CC1CC1 7.77%
O=C(C[C@H]1CC[C@@H]2[C@H](COC[C@@H](O)CN2C(=O)Nc2ccc(F)cc2)O1)NCCc1ccccc1 7.77%
COCC(=O)N[C@H]1C=C[C@@H](CC(=O)OC)O[C@@H]1CO -0.487%
CN(C)Cc1cn(CC[C@H]2CC[C@H](NC(=O)Cc3cccnc3)[C@H](CO)O2)nn1 -0.327%
C=C1CCN([C@@H](Cc2ccccc2)C(=O)NC2CCN(Cc3ccccc3)CC2)S(=O)(=O)c2ccccc21 -0.361%
NC(=O)c1nsc(C(=O)N(c2ccccc2F)C(C(=O)NCc2ccccc2)c2ccc(O)cc2)c1N (centres undefined) 4.16%
CCCNC(=O)Nc1ccc2c(c1)OC[C@@H](C)N(C(=O)C1CC1)C[C@H](C)[C@@H](OC)CN(C)C2=O 1.76%
C[C@@H]1CN([C@@H](C)CO)C(=O)CCCn2cc(nn2)CO[C@H]1CN(C)S(=O)(=O)c1ccc(Oc2ccccc2)cc1 6.47%
CCCNC(=O)C(Cc1ccc(C(F)(F)F)cc1)NC(=O)c1ccc2ccccc2n1 (centres undefined) -0.823%
O=C(c1ccccc1)N1CC2(C1)[C@H](c1ccccc1)[C@@H](CO)N2Cc1ccccn1 -3.57% [at 10 µM]
O=C(COC(=O)C1CC1)NCCc1ccccc1 -4.24%
CCCNC(=O)N1CC[C@@H]2[C@@H](CO)N(C)c3ccc(-c4ccc(F)cc4)cc3[C@@H]21 -1.37%
CN1CCN(C(CNC(=O)C(=O)Nc2ccc3c(c2)OCO3)c2ccc(F)cc2)CC1 (centres undefined) -4.66%
CC(C)C[C@H]1CN(CCCC[C@@H]2CNC(=O)C(=O)N2Cc2ccccc2)C(=O)C(=O)N1Cc1ccccc1 -0.618%
CN(C(=O)COC(=O)/C=C/c1ccc2c(c1)OCO2)c1c(N)n(Cc2ccccc2)c(=O)[nH]c1=O 4.55%
O=C(OCc1cc(=O)n2ccsc2n1)c1ccc(OC(F)F)cc1 -1.21%
Cc1ccccc1CNS(=O)(=O)c1c(C(=O)N2CCCC2)c(C)n(C)c1C 0.538%
CC(C)(C)OC(=O)C[C@H]1C/C=C\C[C@H](CC(=O)N[C@H](CO)Cc2ccccc2)C(=O)N[C@H](Cc2ccccc2)COC1=O 2.92%
COc1ccc(CN(C)C[C@H]2Oc3c(NC(=O)NC(C)C)cccc3C(=O)N([C@H](C)CO)C[C@H]2C)cc1 -3.85%
C[C@@H](NC(=O)C[C@@H]1CC[C@H](NC(=O)C2CCC2)[C@H](CO)O1)c1ccccc1 0.215%
O=C(CCc1ccccc1)Nc1sc2c(c1C(=O)O)CCCC2 -4.68%
Cc1[nH]c(C)c(S(=O)(=O)N2CCN(c3ccccc3F)CC2)c1C(=O)N1CCCCC1 -2.64%
Cc1ccc(S(=O)(=O)NCC[C@@H]2CC[C@H](NC(=O)Nc3cccc(F)c3)[C@@H](CO)O2)cc1 0.251%
O=C(CN1C(=O)/C(=C/c2ccccc2Cl)SC1=S)NC1C=CS(=O)(=O)C1 (centres undefined) 17.7%
CS(=O)(=O)N(CCc1ccccc1)CC(=O)N1CCCCCC1 -5.34%
CCCCN1C[C@H](CSC)[C@@H](CC(=O)Nc2ccc(Br)cc2)C1=O 1.93%
Cc1ccc(N(C)S(=O)(=O)c2ccc3[nH]cc(C(=O)NCCCN4CCOCC4)c(=O)c3c2)cc1C 3.19%
Cc1ccc(C(=O)COC(=O)C2CC3CCCC(C2)C3=O)cc1[N+](=O)[O-] (centres undefined) -2.18%
Cn1cnc(S(=O)(=O)N2C[C@H](O)COC[C@@H]3O[C@H](CC(=O)NC4CCCC4)CC[C@H]32)c1 1.12%
CCOC(=O)[C@]12CCC=C1N(Cc1cccc3ccccc13)C(=O)[C@H](CC(=O)N1CCOCC1)C2 -5.12%
CCc1ccc(C(=O)NNC(=O)c2cccc(N3C(=O)CCC3=O)c2)cc1 1.21%
O=C(Nc1ccc(Cl)cc1)N[C@H]1CC[C@H](CCNC(=O)c2ccccc2F)O[C@@H]1CO 8.02%
